Assay: basal MM1S mitochondrial membrane potential changes, profiling panel, cell-based, JC-1 fluorescence, 24 h, 100 nL compound (AID 1170); further: test concentration not given here
Conditions: higher = more signal

| SMILES | z-score |
| --- | --- |
| [N-]=[N+]=Nc1ccccc1[C@H]1OC(c2ccc(OCCCO)cc2)=N[C@@]1(Cc1ccccc1)C(=O)N1CCOCC1 | -2.67 |
| CN1C(=O)C2C=CC(C(O)c3ccccc3)N(N3CCCCC3)C2C1=O (stereo not given) | 0.581 |
| C=CCC(OC(C)=O)[C@@H]1[C@@H](N(Cc2ccc(-c3ccccc3)cc2)C(=O)Cc2ccc(F)cc2)c2cc(OCCCO)ccc2N1C(=O)c1ccc2ccccc2c1 (stereo not given in full) | 0.769 |
| COc1cc(CO)cc(I)c1O[C@H]1C=C(C(=O)NCCO)C[C@@H](N(C(=O)c2cc3ccccc3oc2=O)C2CCCCCC2)[C@@H]1O | -1.21 |
| CCCNC(=O)[C@@]1(Sc2ccc(C)cc2)CC(=O)N(Cc2ccccc2C(F)(F)F)[C@@H]1c1ccc(CO)cc1I | -1.78 |
| NC(=O)[C@@H]1[C@H]2C(=O)O[C@H](c3ccccc3)[C@H](c3ccccc3)N2[C@H](c2ccc(OCCO)cc2)[C@@]12C(=O)Nc1ccc(C#CC3=CCCCC3)cc12 | -1.71 |
| COCCCNC(=O)[C@@]1(Cc2ccccc2)N=C(c2ccc(OCCCO)cc2)O[C@H]1c1ccccc1CN=[N+]=[N-] | -0.918 |
| Cc1ccc(C2C3C(=O)CC4C(=O)N(c5ccccc5)C(=O)C4C3CN2S(=O)(=O)c2ccc(C)cc2)cc1 (stereo not given) | -0.878 |
| O=C(NC1CC1)[C@@H]1c2ccccc2C(=O)N(Cc2cc(F)cc(C(F)(F)F)c2)[C@H]1c1ccc(CO)cc1 | -0.232 |
| COc1cc2c(cc1O)C(c1cccs1)N(Cc1cccc(OC(F)(F)F)c1)CC2 (stereo not given) | -1.77 |
| CCOC(=O)C1=CC[C@@H](c2ccccc2)N(S(=O)(=O)c2ccc(C)cc2)[C@H]1c1ccc(CC)cc1 | -1.84 |
| CN1CCC(CCCO)=CC1c1cccs1 (stereo not given) | 0.00928 |
| CCCCCN1CC=CC23O[C@@H]4C=CCOC(=O)[C@@H]4[C@H]2C(=O)N(C(C)CO)[C@@H]3C1=O (stereo not given in full) | -0.212 |
| Cc1ccc(S[C@]2(C(=O)NCC(C)C)CC(=O)N(Cc3cc(C(F)(F)F)cc(C(F)(F)F)c3)[C@@H]2c2ccc(CO)cc2)cc1 | -0.133 |
| CC1CC/C=C\[C@H]2OC34C=CCN(Cn5nnc6ccccc65)C(=O)[C@H]3N(CCCCCO)C(=O)[C@@H]4C2C(=O)O1 (stereo not given in full) | -0.124 |
| COc1ccc([Si](C)(C)[C@@H]2[C@@H](CCO)O[C@]3(C(=O)N(Cc4cccc(N5CCOC5=O)c4)c4ccccc43)[C@H]2C)cc1 | -1.78 |
| CCCCN1CC=CC23O[C@@H]4C=CCCOC(=O)C4[C@H]2C(=O)N(CCCCCO)[C@@H]3C1=O (stereo not given in full) | -0.832 |
| COc1ccc(CCNC(=O)[C@@]2(C)c3ccccc3C(=O)N(c3ccc(C)cn3)[C@H]2c2ccc(CO)cc2)cc1 | -0.00393 |
| COC(=O)[C@@]1(Cc2ccc(OC)cc2)[C@H]2c3cc(C(=O)N4CCCC4)n(Cc4nc5ccccc5[nH]4)c3C[C@H]2CN1C(=O)c1ccccc1 | -0.816 |
| [N-]=[N+]=NCc1ccccc1[C@@H]1OC(c2ccc(OCCCO)cc2)=N[C@]1(CCS(=O)(=O)c1ccccc1)C(=O)N1CCOCC1 | -0.412 |
| CCOC(=O)C1=CC[C@H]2C(=O)N(c3ccccc3)C(=O)[C@@H]12 | 0.371 |
| COC(=O)[C@@]1(Cc2ccc(F)cc2)[C@H]2c3cc(C(=O)N(C)C)n(Cc4ccc(C)o4)c3C[C@H]2CN1C(=O)c1ccccc1 | -0.209 |
| OCCCC1=CC(C2CC2)N(Cc2cccc(OC(F)(F)F)c2)CC1 (stereo not given) | 0.572 |
| CCOc1cc(C(O)C2C=CC3C(=O)N(c4ccccc4)C(=O)C3N2Nc2ccc(C(C)C)cc2)ccc1O (stereo not given) | -0.19 |
| CO[C@H]1O[C@H](CO)[C@@H](OC(=O)Nc2ccccc2)[C@@H]2OC(=O)[C@@H](Cc3ccc4ccccc4c3)C/C=C/C[C@H](Cc3ccc4ccccc4c3)C(=O)O[C@@H]12 | -0.135 |
| CCOC(=O)C[C@H]1[C@H](OC(=O)c2ccc(C(=O)c3ccccc3)cc2)[C@@H](NC(=O)Cc2ccc(OC)cc2)c2cc(OCCCO)ccc2N1C(=O)c1ccc2ccccc2n1 | 0.567 |
| C=CC[C@]1(C(=O)N2CCOCC2)N=C(c2ccc(OCCCO)cc2)O[C@H]1c1ccccc1N=[N+]=[N-] | -1.44 |
| NC(=O)[C@@H]1[C@H]2C(=O)O[C@H](c3ccccc3)[C@H](c3ccccc3)N2[C@H](c2ccc(O)cc2)[C@@]12C(=O)Nc1ccc(C#CC3=CCCCC3)cc12 | -1.94 |
| COCCCNC(=O)[C@]1(Cc2ccccc2)N=C(c2ccc(OCCCO)cc2)O[C@@H]1c1ccccc1CN=[N+]=[N-] | -0.712 |
| CC(C)(C)OC(=O)CC[C@]1(C(N)=O)N=C(c2ccc(OCCCO)cc2)O[C@H]1c1ccccc1 | 0.335 |

Source: PubChem BioAssay
